Measured values taken from PubChem BioAssay AID1259343 (VanderVen Lab, College of Veterinary Medicine, Cornell …, 2017).
Out of some 6,200 compounds screened, about 2,900 (47%) were called active. So high a share suggests a set chosen from earlier hits. The list shows a part of the results. A number with no mark means an inactive call. Rule as the data show it: active = inhibition above about 50%; inactive = the rest.

assay: Mycobacterium tuberculosis growth inhibition, primary screen (AID 1259343); conditions: inhibition: at 10 µM, stronger effect = higher value; outcome: 10 uM

Q: For `CC(=O)O[C@H]1C[C@@]2(C)[C@@H](C[C@@H](O)[C@H]3[C@@]4(C)CC[C@@H](O)[C@@H](C)C4CC[C@@]32C)/C1=C(\CCC=C(C)C)C(=O)O` (stereo partly specified), which inhibition is on record?
A: 69.4% (active)

Q: For `CCOc1ccc(-c2n[nH]c(=S)o2)cc1`, which inhibition is on record?
A: 48.7%

Q: With `COc1cccc(Nc2nc(C(N)CCc3ccccc3)cs2)n1` (stereo unspecified) as the compound, how does the inhibition read?
A: 82.2% (active)

Q: With `CCc1ccc(CN(C)Cc2nc(COc3ccccc3)no2)nc1` as the compound, how does the inhibition read?
A: 93.7% (active)

Q: With `C(=NN1CCOCC1)c1cn(-c2ccccc2)nc1-c1cc2ccccc2o1` as the compound, how does the inhibition read?
A: 88.6% (active)

Q: For `c1ccc(Cc2nc(CCOc3ccccc3)n[nH]2)cc1`, which inhibition is on record?
A: 36.5%

Q: With `O=[N+]([O-])c1ccc(Cl)c(S(=O)(=O)Oc2cccc3ccccc23)c1` as the compound, how does the inhibition read?
A: 20.7%

Q: With `O=C(Nc1ccc(SCc2cccnc2)cc1)C1=COCCO1` as the compound, how does the inhibition read?
A: 61% (active)

Q: Which inhibition does the source give for `COC(=O)c1ccc(N2CN=C(c3ccc(C)cc3)NC2=S)cc1` here?
A: 87.5% (active)

Q: With `CC(=NNC(=O)c1ccoc1C)c1ccc2c(c1)Nc1ccccc1S2` as the compound, how does the inhibition read?
A: 75.1% (active)

Q: For `c1ccc(OCc2noc(CN3CCN(c4ccccn4)CC3)n2)cc1`, which inhibition is on record?
A: 43%

Q: Which inhibition does the source give for `O=C(Cc1cc(-c2ccc3c(c2)OCO3)on1)NCc1cccs1` here?
A: 90.9% (active)

Q: For `CC(=O)Nc1ccc(Sc2nc(C)cc(C)c2C#N)cc1`, which inhibition is on record?
A: -11.9%

Q: For `CCC(C)(C)NC(=O)c1ccc2c(c1)S(=O)(=O)c1ccccc1C2=O`, which inhibition is on record?
A: 14.8%

Q: Which inhibition does the source give for `CC(C)[C@H](CNC(=O)[C@@H](NC(=O)c1cccc(-c2ccccc2)n1)[C@@H](C)O)B(O)O` here?
A: 23.9%

Q: For `Cc1c(-c2ccccc2)sc2ncn(CC(=O)N3CCCCC3C)c(=O)c12` (stereo unspecified), which inhibition is on record?
A: 48.6%

Q: Which inhibition does the source give for `C=CCNC(=S)Nc1ccc(Cl)cc1F` here?
A: 35.1%

Q: For `Cc1cccc(OCCN(C)c2cnn(-c3ccc(F)cc3F)c(=O)c2Cl)c1`, which inhibition is on record?
A: 14.4%

Q: For `CC(C)c1cc2c(c(O)c1O)[C@@]1(C(=O)O)CCCC(C)(C)C1CC2` (stereo partly specified), which inhibition is on record?
A: 48.2%

Q: With `CC1CCCC(C)C1NC(=O)Nc1nncc(-c2ccccc2)n1` (stereo unspecified) as the compound, how does the inhibition read?
A: 21.4%

Q: For `Cc1cc(OCCCn2cnc3ccccc32)ccc1[N+](=O)[O-]`, which inhibition is on record?
A: 61.1% (active)

Q: Which inhibition does the source give for `CCc1nnc(NC(=O)C2CC2)s1` here?
A: 68.7% (active)

Q: Which inhibition does the source give for `Cc1nn(-c2ccccc2)c2[nH]c(=O)c(C#N)c(-c3cccs3)c12` here?
A: 64.4% (active)

Q: With `CC1CC1C(=O)NCc1ccc(Oc2ccc(F)cc2)cc1` (stereo unspecified) as the compound, how does the inhibition read?
A: -11.6%

Q: With `COc1ccc(NC(=S)Nc2ccc3cn[nH]c3c2)cc1` as the compound, how does the inhibition read?
A: 68.9% (active)

Q: Which inhibition does the source give for `COc1ccc(-c2nc(CN(C)Cc3ccc4nsnc4c3)c(C)o2)c(C)c1C` here?
A: 12.7%

Q: For `COc1cc(C(=O)Nc2ccc(-c3cnco3)cc2)ccc1C`, which inhibition is on record?
A: 49.6%

Q: Which inhibition does the source give for `CC(=NNS(=O)(=O)c1cc(C)ccc1C)c1ccc2c(c1)Nc1ccccc1S2` here?
A: 57.9% (active)

Q: Which inhibition does the source give for `c1nc(NC2CC3CC2C2CCCC32)c2sccc2n1` (stereo unspecified) here?
A: 30.1%

Q: Which inhibition does the source give for `CN(CCC1CCCCC1)C(=O)Nc1ccsc1` here?
A: 48.9%

Q: Which inhibition does the source give for `CC(Cc1cccnc1)NCc1nc(Cc2ccccc2F)no1` (stereo unspecified) here?
A: 33.9%

Q: For `COc1cc(/C=C/c2ncc(C(=O)O)s2)cc(Cl)c1OC`, which inhibition is on record?
A: 80.2% (active)

Q: With `C=CCN=c1scc(-c2ccc(C)c(C)c2)n1N=Cc1cccnc1` as the compound, how does the inhibition read?
A: -28%

Q: Which inhibition does the source give for `C=CCN1C(=O)C(=O)N(CC2CCCCC2)C1=O` here?
A: 43.2%

Q: With `Nc1cc(Cl)ccc1Oc1ccc(Cl)cc1` as the compound, how does the inhibition read?
A: -29.7%

Q: With `CC(C)c1cc(CN(C)C(=O)CC23CC4CC(CC(C4)C2)C3)no1` as the compound, how does the inhibition read?
A: 32.9%

Q: For `Cc1cc(C(=O)Nc2nc(C(C)(C)C)cs2)c(C)o1`, which inhibition is on record?
A: 60.2% (active)

Q: With `CC(C)=CCc1c(O)cc2occ(-c3ccc4c(c3)OCO4)c(=O)c2c1O` as the compound, how does the inhibition read?
A: 68.8% (active)

Q: For `CC(C)(C)c1ccc(OCc2ccc(-c3nnco3)cc2)cc1`, which inhibition is on record?
A: 49.7%

Q: For `NC(=O)CSc1nnc(SCc2ccc(Cl)c(Cl)c2)s1`, which inhibition is on record?
A: 24.1%

Q: For `O=C(COC(=O)c1cc2c(s1)CCC2)NCCN1C(=O)CSC1=O`, which inhibition is on record?
A: 71.9% (active)

Q: Which inhibition does the source give for `O=C(Cn1ncc(Cl)c(Cl)c1=O)Nc1ccc2ccccc2c1` here?
A: 11%

Q: With `Cc1cccc(C(=O)NC(=NCCN2CCCC2)OCC(C)C)c1` as the compound, how does the inhibition read?
A: 5.15%

Q: Which inhibition does the source give for `Cc1ccc(-c2nc(CN3CCOC(c4ccccc4)C3)cs2)o1` (stereo unspecified) here?
A: 29.6%

Q: With `CCOC(=O)c1cnn(Cc2ccc(C)cc2)c1N` as the compound, how does the inhibition read?
A: 71.9% (active)

Q: Which inhibition does the source give for `FC(F)Oc1ccc(C2=NNC(=NC3CC3)SC2)cc1` here?
A: 18.9%

Q: For `COc1ccc(-c2csc(-n3[nH]c(C)c(N=Nc4nccs4)c3=O)n2)cc1`, which inhibition is on record?
A: 98.8% (active)

Q: With `BrC12CC3CC(C1)CC(c1nnc(-c4ccco4)o1)(C3)C2` as the compound, how does the inhibition read?
A: 23.4%

Q: For `Clc1ccc(NN=Cc2ccccn2)cc1Cl`, which inhibition is on record?
A: 14.1%

Q: Which inhibition does the source give for `CC(C)NC(=O)CCC1CCCCC1` here?
A: 103% (active)

Q: With `S=c1nc(-c2ccc(Br)cc2)[nH][nH]1` as the compound, how does the inhibition read?
A: -31.4%
